The source of these data is PubChem BioAssay (NCATS).

Results filed as inconclusive are left out. Calls of active or inactive are those of the source. Unless noted, calls come from the whole dose curve; as a rule, active = well fitted curve in the direction sought with a large enough effect; inconclusive = small, poorly fitted or top-dose-only effect, or another doubt; inactive = no such curve, though single readings can be large; an effect the other way counts as inactive or inconclusive.

The nature of assay [1]: Cell Viability - SK-N-SH (AID 435; calls by dose curve;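 note: potency is the fitted concentration of half-maximal effect; compound exposure lasted 40 h at 37 °C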). The note with it: SK-N-SH neuroblastoma cell viability qHTS. The method in brief:
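Human neuroblastoma line, 40 h exposure at 37 °C, ATP quantified via luciferase luminescence; DMSO and 100 uM tamoxifen define 0 and 100% inhibition for AC50 fitting.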
(In qHTS, concentration-response curves come from the screen itself.)

The nature of assay [2]: Cell Viability - N2a (AID 540).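 Note: plate controls were DMSO alone for no effect and tamoxifen control for full effect; nearly all actives have a fitted effect of over 45% in size.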 The note with it: N2a mouse neuroblastoma cell viability; activity change, negative = cytotoxicity: at 92.2 µM (top of the series). The method in brief: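 Mouse neuroblastoma N2a cells, 1500/well, exposed to compounds 40 h at 37 °C in complete medium. Viability measured as cellular ATP by CellTiter-Glo luminescence; AC50 from Hill fits of concentration-response.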

Assay [3] can be described thus: Cell Viability - NIH 3T3 (AID 541).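 Note: plate controls were DMSO alone for no effect and tamoxifen positive control for full effect; nearly all actives have a fitted effect of over 25% in size.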 The note with it: NIH 3T3 cell viability, qHTS; activity change, negative = cytotoxicity: at 92.2 µM (top of the series). The method, boiled down: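 Mouse NIH 3T3 fibroblasts, 1000 cells/well, rested 5 hr at 37 °C, then exposed to compound for 40 hr at 37 °C in complete medium. Viability read as intracellular ATP by CellTiter-Glo luminescence; AC50 from Hill-equation fits of concentration-response data.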

A short description of assay [4]: Cell Viability - HUV-EC-C (AID 542). Note: % is set by controls: 0 for no effect and ±100 for the full control effect; nearly all actives have a fitted effect of over 35% in size. The method, boiled down: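 HUV-EC-C human vascular endothelial cells, 1000/well, exposed to compound for 40 hr at 37 °C in complete medium. Intracellular ATP was read by CellTiter-Glo luminescence. AC50 came from Hill-equation fits of concentration-response data.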
Assay [5] in a line: Cell Viability - SH-SY5Y (AID 544).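 Note: 0% = DMSO alone and -100% = 100 µM tamoxifen; nearly all actives have a fitted effect of over 55% in size.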 The method, boiled down:
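SH-SY5Y human neuroblastoma cells (1500/well) incubated 5 h, then compound-treated 40 h at 37 °C in complete medium. Viability read as intracellular ATP by CellTiter-Glo luminescence after 20 min; AC50 from Hill-equation fits of qHTS concentration-response.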

The nature of assay [6]: Cell Viability - Renal Proximal Tubule (AID 545).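 Note: 0% = DMSO only and -100% = 100 µM tamoxifen; nearly all actives have a fitted effect of over 40% in size.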 The note with it: renal proximal tubule cells viability, primary cells of rat origin; at 91.7 µM (top of the series). The method, boiled down: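 In this qHTS format, normal rat kidney-derived proximal tubule cells in complete culture medium receive compound titrations, then sit 40 hours at 37 °C before luciferase-based ATP quantitation; potency is reported as AC50 from concentration-response curves.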

The nature of assay [7]: Cell Viability - Mesenchymal (AID 546).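 Note: cells exposed to compound for 40 hours before reading; 0% = DMSO only and -100% = 100 µM tamoxifen.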 The note with it: mesenchymal cells viability, qHTS; activity change, negative = cytotoxicity: at 91.7 µM (top of the series). The method, boiled down: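 AC50 values reflect the drop in intracellular ATP in a human kidney mesenchymal line derived from normal glomeruli. Treatment lasts 40 hr at 37 °C in complete medium, and the signal comes from CellTiter-Glo luminescence.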

A short description of assay [8]: qHTS Assay for Identification of Small Molecule Inducers of Hypoxia Response (AID 2120; active = well fitted curve in the direction sought with a large enough effect in the signal ratio, with a control signal flat, not every such curve was filed as active; the % refers to the signal ratio; note: 0% is about no effect). The method in brief: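 HRE-bla ME-180 cells in Opti-MEM with 0.5% dialyzed FBS, pre-plated 4-5 h, then compound titration for 17 h at 37 degrees Celsius. CCF4 loaded 2.5 h at room temperature; 460/530 nm ratio gave %Activity and AC50 for induction.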
The nature of assay [9]: qHTS assay for small molecule agonists of retinoid X receptor alpha signaling (AID 588544; calls by dose curve). The note with it: HEK293T RXRa-UAS-bla, beta-lactamase reporter, 18 h; 530 nm emission.
For assay [10], the target named is Retinoic acid receptor RXR-alpha (Homo sapiens) (UniProt P19793). The assay is described as above.
Assay [11] can be described thus: qHTS assay for small molecule antagonists of retinoid X receptor alpha signaling (AID 588546; active = well fitted inhibition curve with a large enough effect in the signal ratio, with a control signal flat, not every such curve was filed as active; the % refers to the signal ratio;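 note: cells stimulated with 9-cis-retinoic acid as agonist; % is set by controls: 0 for no effect and ±100 for the full control effect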). As to conditions: HEK293T RXRa-UAS-bla, beta-lactamase ratio, antagonist mode; measured here: W530 green channel, cytotoxicity proxy. The method in brief:
(§1)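 Beta-lactamase reporter inhibition, read as CCF4 fluorescence ratio (ex 405, em 460/530 nm) after 2 h at RT. HEK293T UAS-bla cells, 2500/well, were stimulated with 9-cis-RA at 500 or 100 nM final alongside test compound for 18 h at 37 C.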

Assay [12] has as its target Retinoic acid receptor RXR-alpha (Homo sapiens) (UniProt P19793). The description is as above. The note with it: HEK293T RXRa-UAS-bla, beta-lactamase ratio, antagonist mode. The method, boiled down: as §1
Assay [13] addresses Peroxisome proliferator-activated receptor alpha (Homo sapiens) (UniProt Q07869). Kind of assay: qHTS assay for small molecule agonists of the peroxisome proliferator-activated receptor alpha (PPARalpha) signaling pathway (AID 651778). Note: % of control where 0% means no effect. The note with it: PathHunter PPARalpha complementation, chemiluminescence, 6 h; max response: stronger effect = higher value. The method in brief:
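Chemiluminescence from complemented enzyme reported PPARalpha activation in cells after 6 hr of compound treatment at 37 C. The detection reagent was incubated for 60 min at room temperature, and compounds were scored as agonists.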

Assay [14] in a line: qHTS assay for small molecule agonists of the antioxidant response element (ARE) signaling pathway measured by Nrf2-dependant transcriptional activity (AID 720636; active = well fitted curve in the direction sought with a large enough effect in the repeat runs; an effect the other way counts as inactive or inconclusive; note: % of control where 0% means no effect). The method in brief:
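Quantitative HTS format in HepG2 cells stably expressing an ARE-luciferase reporter; 16 hr compound treatment at 37 C, luciferase signal detected with ONE-Glo.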

Assay [15] is described as follows: qHTS assay for small molecule agonists of the antioxidant response element (ARE) signaling pathway measured by Nrf2-dependant transcriptional activity - cell viability counter screen (AID 720653; active = well fitted curve in the direction sought with a large enough effect in the repeat runs; an effect the other way counts as inactive or inconclusive; note: % is set by controls: 0 for no effect and ±100 for the full control effect). The note with it: ARE-bla HepG2 viability, CellTiter-Glo ATP luminescence, 16 h; max response: stronger effect = lower value. The method in brief:
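Cytotoxicity counter screen: intracellular ATP quantified by CellTiter-Glo luminescence in the same ARE-bla HepG2 plates, after 16 h compound exposure and a 2 h beta-lactamase substrate step.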

Assay [16] in a line: qHTS assay for cell viability of HEK293 cells (AID 743288). Note: % is set by controls: 0 for no effect and ±100 for the full control effect; nearly all actives have a fitted effect of over 50% in size. The note with it: ATP luminescence (CellTiter-Glo), 18 h; max response: stronger effect = lower value. The method, boiled down: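 Luminescent ATP quantitation served as the viability read-out. Cells (parental HEK293, 2,000/well) received compounds after at least 5 h at 37 C and were exposed for 18 h before a 30 min room-temperature reagent step.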

Assay [17] is described as follows: qHTS assay for cell viability of the p53RE-bla HCT-116 cell line (AID 743292). Note: % is set by controls: 0 for no effect and ±100 for the full control effect; nearly all actives have a fitted effect of over 55% in size. The method, boiled down:
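Viability of compound-treated p53RE-bla HCT-116 cells is taken from ATP-dependent luciferase luminescence. Treatment lasts 16 h at 37 C after a 5 h settling period; detection follows 30 min at room temperature.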

Assay [18] addresses Glutathione peroxidase 1 (Homo sapiens) (UniProt P07203). The assay can be described thus: Primary qHTS Assay for Inhibitors of Recombinant Selenoprotein Glutathione Peroxidase 1 (GPX1) (AID 1845191). Note: nearly all actives have a fitted effect of over 65% in size. Note: potency is the fitted concentration of half-maximal effect. The method in brief:
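10 nM GPX1 + cpd, 30 min RT; start w/ 1 mM GSH, 0.5 mM cumene hydroperoxide, 0.5 mM NADPH, 100 nM GR, 0.01% BSA; buffer 50 mM Tris-HCl pH 7.5, 2 mM EDTA, 150 mM NaCl; Fl 340/450, 0 & 15 min.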

Assay [19] deals with Phospholipid hydroperoxide glutathione peroxidase GPX4 (Homo sapiens) (UniProt P36969). Kind of assay: Primary qHTS Assay for Inhibitors of Recombinant Selenoprotein Glutathione Peroxidase 4 (GPX4) (AID 1845192). Note: nearly all actives have a fitted effect of over 65% in size. The method in brief: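 NADPH consumption, followed by fluorescence at 340/450 nm between 0 and 15 min, reports GPX4 activity via coupled glutathione reductase (100 nM). Enzyme 200 nM was pre-exposed to compound 30 min; 0.5 mM cumene hydroperoxide and 1 mM GSH served as substrates.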

The nature of assay [20]: qHTS drug screen for cell cycle checkpoint inhibitors in PARPi-resistant BRCA-mutant ovarian cancer cell lines. (AID 1963452; calls by dose curve). The note with it: PEO1/OlaR viability, CellTiter-Glo luminescence, 96 h, stronger effect = lower value. The method in brief:
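PEO1, PEO4 and PEO1/OlaR ovarian cancer cells, 600 per well, exposed 96 h at 37C to a dilution series. Viability read by CellTiter-Glo luminescence, normalized to DMSO and empty wells; activity summarized as Z-AUC.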

Chain of Glutathione peroxidase 1 (Homo sapiens) (P07203 whole entry, looked up): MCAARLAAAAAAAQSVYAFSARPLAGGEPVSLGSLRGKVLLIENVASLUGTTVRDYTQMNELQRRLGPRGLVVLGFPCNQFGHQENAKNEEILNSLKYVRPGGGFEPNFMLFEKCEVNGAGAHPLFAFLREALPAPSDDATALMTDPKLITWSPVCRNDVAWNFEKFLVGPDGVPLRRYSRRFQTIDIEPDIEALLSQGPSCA
Chain of Phospholipid hydroperoxide glutathione peroxidase GPX4 (Homo sapiens) (P36969 whole entry, looked up): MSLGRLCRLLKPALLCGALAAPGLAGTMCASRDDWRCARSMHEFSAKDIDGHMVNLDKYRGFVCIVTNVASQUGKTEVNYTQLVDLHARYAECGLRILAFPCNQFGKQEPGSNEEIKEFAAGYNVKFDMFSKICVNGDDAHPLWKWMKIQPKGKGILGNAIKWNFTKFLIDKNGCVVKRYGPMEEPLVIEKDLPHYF
Chain of Retinoic acid receptor RXR-alpha (Homo sapiens) (P19793 whole entry, looked up): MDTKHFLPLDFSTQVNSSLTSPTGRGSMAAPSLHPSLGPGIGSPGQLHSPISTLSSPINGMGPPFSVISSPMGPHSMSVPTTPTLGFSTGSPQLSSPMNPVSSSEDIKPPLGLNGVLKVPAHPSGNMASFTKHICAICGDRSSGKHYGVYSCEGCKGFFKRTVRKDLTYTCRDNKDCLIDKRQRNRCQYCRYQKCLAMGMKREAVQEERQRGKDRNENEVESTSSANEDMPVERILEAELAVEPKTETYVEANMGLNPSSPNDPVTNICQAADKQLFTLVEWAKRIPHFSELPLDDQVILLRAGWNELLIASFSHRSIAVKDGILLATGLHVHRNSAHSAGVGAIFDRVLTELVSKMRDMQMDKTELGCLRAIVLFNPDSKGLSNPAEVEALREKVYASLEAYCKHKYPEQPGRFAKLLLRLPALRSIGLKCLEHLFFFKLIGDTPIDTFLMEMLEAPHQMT
Chain of Peroxisome proliferator-activated receptor alpha (Homo sapiens) (Q07869 whole entry, looked up): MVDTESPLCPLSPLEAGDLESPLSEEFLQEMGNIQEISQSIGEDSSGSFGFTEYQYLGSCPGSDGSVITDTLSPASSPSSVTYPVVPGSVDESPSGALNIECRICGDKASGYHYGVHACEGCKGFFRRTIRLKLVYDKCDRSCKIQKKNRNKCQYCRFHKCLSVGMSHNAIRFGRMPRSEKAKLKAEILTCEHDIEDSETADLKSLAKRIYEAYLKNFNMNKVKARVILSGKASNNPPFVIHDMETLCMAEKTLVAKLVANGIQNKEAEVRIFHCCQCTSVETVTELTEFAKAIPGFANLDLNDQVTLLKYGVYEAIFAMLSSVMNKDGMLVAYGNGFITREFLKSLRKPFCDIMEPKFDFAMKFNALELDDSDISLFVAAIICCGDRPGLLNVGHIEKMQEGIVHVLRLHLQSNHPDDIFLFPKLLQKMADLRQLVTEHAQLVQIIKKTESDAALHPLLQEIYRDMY

With `O[C@@H]([C@H](O)[C@@H](O)CBr)[C@@H](O)CBr`, the Potency in assay [1] was > 92 µM (inactive). The activity change, negative = cytotoxicity in [2] was 11.7% (inactive); in assay [6], 2.79% (inactive); in assay [7], 7.81% (inactive). Also, the Potency result in [3], in [5], in assay [14], in assay [17], in [18] and in assay [19] was “inactive” each time. Moreover, the result in [4], in assay [8] and in [10] was inactive. For the same compound, the max response in assay [9] is -11.8%; in assay [11], -10.6%; in assay [12], 12.2% (inactive); in assay [13], -0.722% (inactive); in assay [15], 2.11% (inactive); in assay [16], -10.9% (inactive).

As to `CC=CC1=C(C(=O)O)N2C(=O)[C@@H](NC(=O)[C@H](N)c3ccc(O)cc3)[C@H]2SC1`, in assay [18], the Potency is 7.85 µM (active). Moreover, the Potency result in [19] is “inactive”.

`O=C(Nc1ccc(-c2ccnc(Nc3ccc(N4CCOCC4)cc3)n2)cc1)[C@@H]1CCCN1`: the Potency entry in assay [18] and in [19] was “inactive” in each case. Further, the Z-AUC is -0.466 (inactive) in assay [20], 0.455 in [20] (measured here: PEO1 parental Z-AUC) and 0.0561 in [20] (measured here: PEO4 Z-AUC).

In the case of `O=C(O)C(O)[C@H](O)[C@H](O)[C@H](O)[C@H](O)CO` (some centres not stated), the Potency result in [18] and in assay [19] was “inactive” throughout.

For `O=S(=O)(O)c1ccccc1`, the Potency in assay [1] was > 92 µM (inactive). Further, the activity change, negative = cytotoxicity is -0.532% (inactive) in assay [2], -1.46% (inactive) in assay [6] and 0.153% (inactive) in [7]. The Potency entry in [3], in assay [5], in assay [14], in assay [17], in assay [18] and in [19] was “inactive” throughout. The call in [4], in assay [8] and in [10] was inactive. Besides, the max response is 0.332% in assay [9]; 5.99% in assay [11]; -0.701% (inactive) in [12]; -0.704% (inactive) in assay [13]; 11% (inactive) in [15]; 8.35% (inactive) in assay [16].
